Among all 48,000 compounds or so, about 13,000 (27%) showed an effect of 50% or more. The list shows a part of the results.
system: Wolbachia pipientis; experiment: Anti-Wolbachia Cell-Based Screen; format: functional; set-up: scale not given: in the data most compounds retested in dose-response had high values; conditions: 5 µM

Structure (SMILES) | Percent Effect
Cn1c(N)nnc1SCC1OCCc2ccccc21 (stereo unspecified) | -8.673%
CC(C)CC(NS(C)(=O)=O)C(=O)N(C)Cc1nnc2n1CCC2 (stereo unspecified) | -5.124%
Cn1cc(CN2CCc3c(COCc4ccncc4)cncc3C2)cn1 | 11%
Cc1cccc2[nH]c(C3CCCN3Cc3ccc(CO)o3)nc12 (stereo unspecified) | -7.499%
Cc1oncc1C(=O)N1C[C@H]2CCCC(N(C)Cc3cccs3)[C@H]2C1.O=C(O)C(F)(F)F (stereo partly specified) | 13.96%
COc1ccnc(CNc2nc(C)nc(C)c2C)c1 | -1.425%
COC(=O)CNC(=O)N1CCN(c2nc3ccccc3n2C)CC1 | 124.8%
Cc1nccn1C1CCCN(C(=O)c2ccc3c(c2)NC(=O)CO3)C1 (stereo unspecified) | 3.537%
Cc1ccc(Cl)cc1N1CCC(CNC(=O)CCn2ccnc2)C1 (stereo unspecified) | 19.22%
Cc1nc(CC(=O)N2CCCCC2c2ccn3ccnc3n2)cs1 (stereo unspecified) | -8.343%
CC(=O)Nc1cc(CN(C)C)ccc1C | -5.311%
COc1cc(F)c(C(=O)NCc2ccon2)c(F)c1 | -19.7%
COc1ccc(OC)c(CNC2CCCc3nc(N(C)C)ncc32)c1 (stereo unspecified) | 105.7%
CCc1ncnc2c1CCN(C(=O)Cc1ccccn1)CC2 | -1.286%
O=C(c1cnccn1)N1CCCC(Cc2cccc3ncccc23)C1 (stereo unspecified) | 146.1%
CCn1cnnc1CNC(=O)N1CCN(Cc2ccccc2)CC1 | 4.693%
COCCC1(C(=O)O)CCCN(CCc2ccccc2)C1 (stereo unspecified) | -4.304%
CC(=O)N1CCN([C@@H]2CC[C@@H](NC(=O)c3cc(C)cs3)[C@H]2O)CC1 | 116.4%
O=C(Cc1ccccc1F)NCC1CCN(CCN2CCOCC2)C1 (stereo unspecified) | 8.19%
CC(=O)c1cnc(NCCN2CCCC(c3ccccc3)C2)nc1C (stereo unspecified) | 111.1%
Cc1cnn(CC2CN(Cc3nc(-c4ccoc4)no3)CCO2)c1 (stereo unspecified) | -0.2172%
CN(C)S(=O)(=O)c1ccc(F)c(NC(=O)COCC2CC2)c1 | -1.216%

Structure (SMILES) | Percent Effect
CCS(=O)(=O)N1CCC2(CC(=O)N(c3cncnc3)C2)C1 (stereo unspecified) | -9.187%
CS(=O)(=O)N1CC2(CCCN(C3COC3)C2)Cc2ccccc21 (stereo unspecified) | 116.4%
Cc1ccc(C(=O)NCC(O)CN2CCCC2=O)c(C)c1 (stereo unspecified) | -3.657%
Cc1ncc(CN2CCCC(c3cc(C(N)=O)[nH]n3)C2)s1 (stereo unspecified) | 121.8%
Cc1noc([C@@H]2C[C@H](NC(=O)C3CCCCC3)CN2C)n1 | -5.582%
Clc1ccc(N2CCN(CCCN3CCCCC3)CC2)nc1 | -9.016%
Cc1nc(CNC(=O)NC2CCCN(c3ncccn3)C2)cs1 (stereo unspecified) | 115.1%
Cc1ccc(C(=O)N2CCCC2c2nnc3n2CCCCC3)o1 (stereo unspecified) | -4.034%
CCc1cccc(OC2CN(C(=O)[C@@H](N)[C@@H](C)O)C2)c1 | -4.168%
Cc1ccc(N2CCCC(N(C)Cc3c(C)noc3C)C2)nn1 (stereo unspecified) | -3.849%
Cc1ccc(CNC(=O)NCc2cccnc2N(C)C)s1 | -3.895%
CCn1c(CC2CCN(C(=O)C3CCOC3)CC2)nn(C)c1=O (stereo unspecified) | 3.513%
Cc1nc(C)c(CC(=O)N2C[C@@H](C(=O)O)[C@H](c3ccccc3C)C2)s1 | -4.112%
CNC(=O)c1ccc(C2CN(C(=O)c3scnc3C)CCO2)nc1 (stereo unspecified) | 111.8%
CCOc1cccc2c1OCC(C(=O)NS(=O)(=O)c1c(C)noc1C)=C2 | 100.1%
CC(C)c1cc(C(=O)NCCN2CCCS2(=O)=O)n[nH]1 | -2.781%
NC(=O)[C@@H]1CN2CCN(C(=O)C3CC3)C[C@@H]2[C@H]1c1ccccc1 | 100.9%
O=C(NCCn1ccnc1)N1CCN(Cc2ccco2)CC1 | 103.9%
O=C(c1ccc(-n2ccnn2)cc1)N(CC1CC1)c1cccnc1 | -13.01%
CN(C)CCn1cc(NC(=O)NC(C)(C)c2nccs2)cn1 | -14.78%
Cc1cnc(N2Cc3cnn(Cc4ccc(F)cc4)c3C2)nc1N(C)C | 15.57%
Cc1ncsc1-c1cc(C(=O)NCCO)ccn1 | 109.9%

Structure (SMILES) | Percent Effect
N#Cc1ccc(S(=O)(=O)Nc2ccc(N3CCOCC3)cn2)cc1 | 1.293%
O=C(NC1CC1)[C@@H]1CCO[C@@H]2CCN(C3CCCC3)C[C@H]21 | -4.337%
Clc1ccccc1C1(c2ccnc(-c3ncccn3)n2)CCNCC1 | -1.363%
CNC(=O)c1cc2c(nc1NCC(C)C)CCN(S(C)(=O)=O)CC2 | -6.713%
COc1cccc(CC2CN(C3CCN(C(C)=O)CC3)CCO2)c1 (stereo unspecified) | -14.95%
CCS(=O)(=O)N(C)C1CCN(Cn2ccc(-c3ccc(F)cc3)n2)CC1 | 1.424%
COC(=O)c1ccc(N2CCN(C(=O)c3ccncc3)C(C)C2)cc1 (stereo unspecified) | -9.258%
CCN(CC)C(=O)CN(C)C(=O)c1cccn1CCc1ccccc1 | 1.592%
CC(=O)Nc1ccc(OCc2noc(C(=O)N3CCCCCC3)n2)cc1 | 101%
Cc1cncc(C(=O)N2CCC(Cn3cc(-c4ccsc4)nn3)CC2)c1 | -0.4456%
CCNC(=O)c1cnc(Sc2nccn2C)c(Cl)c1 | -8.333%
CC(=O)NCCOc1c(C)cccc1C | -5.514%
CN(Cc1ccc(-n2cccn2)cc1)c1nc(N)nc2c1CCNCC2 | 3.985%
Cc1cccc(CS(=O)(=O)Cc2ccn(C)c(=O)c2)c1 | -8.677%
COc1ccc(CN(C)C(=O)CCC(=O)c2cccs2)c(OC)c1OC | -8.068%
COCCCOC1CN(C(=O)c2[nH]nc3c2CCCC3)C1 | -6.811%
COCCc1noc(-c2ccc(-c3ccc(N)nc3)nc2)n1 | 3.848%
CCN(CC)C(=O)Cc1csc(C(C)C)n1 | -7.822%
Cc1ccccc1CNc1nc(O)cc(C2CC(=O)N(C)C2)n1 (stereo unspecified) | -5.04%
CC(=O)N1CCC(NC(=O)CN2CCCc3c(C)ccc(F)c32)CC1 | 97.89%
CN(Cc1cc(C2CC2)[nH]n1)C(=O)c1ccccc1C1CCNC1 (stereo unspecified) | 6.983%
Cc1ccc(C(CNCc2ncc[nH]2)N2CCOCC2)s1 (stereo unspecified) | -41.63%

Structure (SMILES) | Percent Effect
Cc1nc(N2CC[C@@H](NC(=O)c3cnccn3)[C@H](O)C2)c2ccsc2n1 | 4.294%
OC1(Cn2ccc3ncccc32)CCN(Cc2cccnc2)CC1 | 93.84%
CCCC(C)CN1CCC(n2cc(CCCO)nn2)CC1 (stereo unspecified) | -3.716%
COc1ccc2c(c1)C(C(=O)N(C)CCCc1nccn1C)CC(=O)N2 (stereo unspecified) | 9.372%
CS(=O)(=O)Cc1ccc(Cl)cc1NCc1cccc(F)c1F | -9.935%
Cc1cc(NC(=O)NCCc2ccc3c(c2)OCCO3)n(C)n1 | -3.946%
CCn1ccc(-c2cc(NCCCOc3ccccc3C)nc(C)n2)n1 | 161.9%
Cc1nnc(N2CCOC(Cn3cccn3)C2)c(C#N)c1C (stereo unspecified) | -2.698%
c1cn2c(n1)CNCC(COCC1CC1)C2 (stereo unspecified) | -6.113%
Cc1cccc(S(=O)(=O)N2C[C@H]3C[C@H](C(=O)NC4CCC4)[C@@H](C2)O3)c1 | -10.53%
Cc1nnc2n1CCN(c1nc3ccccc3o1)C2 | 7.974%
O=C(C1CCCC1)N1CCCC(c2cccc(-n3ccnc3)n2)C1 (stereo unspecified) | 109.1%
COCC(=O)N1CCN(C(C)c2ncc(-c3ccccc3)o2)CC1 (stereo unspecified) | 108.5%
O=C(NCc1cccs1)c1nc2c(o1)CN(c1ncccn1)C2 | 0.5771%
O=C(NC1CCCOc2cc(Cl)ccc21)c1ccc(=O)[nH]n1 (stereo unspecified) | 103.9%
NC(=O)c1c(NC(=O)CCC(=O)O)sc2c1CCc1ccccc1-2 | 188.5%
C[C@]1(O)CN(CCC(N)=O)CC[C@@H]1Oc1cccc(F)c1 | 109.4%
O=C(N1CCN(CCO)CC1)C1(O)Cc2ccccc2C1 | -5.424%
CNc1cncc(C2CCCN2C(=O)c2ccc3c(c2)OCCO3)n1 (stereo unspecified) | 121%
CNC(=O)C1CCC(NC(=O)c2cc(C3CC3)n(C(C)(C)C)n2)CC1 (stereo unspecified) | 117.3%
COc1c(C)cnc(CN2CCOC(Cn3nc(C)nc3C)C2)c1C (stereo unspecified) | -9.057%
CN(C)C(=O)N1CCN(Cc2noc(Cc3ccccc3)n2)CC1 | -7.499%

Structure (SMILES) | Percent Effect
C=C(C)COc1ccccc1NC(=O)N1CCOCC(CO)C1 (stereo unspecified) | -7.017%
N#CCCN(CCN1CCOCC1)Cc1ccc(F)c(Br)c1 | 132.9%
O=C(CCc1ccccn1)NC1CCN(c2cccc(Cl)c2)C1 (stereo unspecified) | 3.633%
CCN(CC)CCNc1c(-c2ccccc2)c(=O)c1=O | 104.3%
c1cncc(NCCNC2CCSC2)c1 (stereo unspecified) | 14.04%
CCCN1CCC(CNC(=O)C2(c3ccccc3)CCC2)C1 (stereo unspecified) | 94.67%
CCOc1ccc(OCc2nccc(-c3cc(C(=O)O)ccn3)n2)cc1 | -79.36%
Cc1cc(C)c2c(c1)C1(CC(=O)Nc3c1cnn3C(C)C)C(=O)N2 (stereo unspecified) | -4.592%
Cn1ccc(CN2CCC(OCCc3ccccc3)CC2)cc1=O | 4.919%
CC(C)N(C)CC(=O)NC1CCc2nccn2C1 (stereo unspecified) | 10.39%
N#Cc1cccc(CS(=O)(=O)NC(Cc2ccccc2)C(N)=O)c1 (stereo unspecified) | -5.324%
CC(=O)N1CCCC2(CCN(Cc3ccc(Cl)c(F)c3)C2)C1 (stereo unspecified) | 9.026%
Cc1cc(C(=O)NC(C)c2nnn[nH]2)c2ccc(C)c(C)c2n1 (stereo unspecified) | -4.141%
CC(C)CN(Cc1ccc(O)c(C(=O)O)c1)Cc1cnn(C)c1 | -4.31%
COc1ccnc(N2CCC(OCCN3CCCCC3)C2)n1 (stereo unspecified) | -2.392%
Cc1cnn(CC(=O)N2CCC3(CCC(=O)N(CCCO)C3)CC2)c1 | -87.52%
c1cnc2c(-c3nccn3C[C@@H]3CCCN4CCCC[C@H]34)cccc2c1 | 5.22%
CC(C)N1C[C@@H]2CN(C(=O)NCc3ccccc3)CCC[C@]2(C(=O)O)C1.O=C(O)C(F)(F)F | -4.508%

— ChEMBL document CHEMBL3988442, “University of Dundee, Small-Polar-MMV Screening Library” (2021)
